We go through 40 compounds from the supplement of paper PMC7184167.

Counter-ions that a name gives are not always drawn.

In the assay the test system is replication-induced senescent mouse newborn dermal fibroblasts (NBF). The assay can be described thus: relative cell viability of senescent cells (fraction); higher = less killing of senescent cells. The conditions noted are these: 1 µM; 3 days. How it is done:
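Replication-induced senescent newborn mouse skin fibroblasts (NBFs) in 24-well plates were treated with a Selleck FDA-approved drug library at 1 µM for 3 days.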
In turn, `C[C@H]1C[C@H]2[C@@H]3CCC4=CC(=O)C=C[C@]4(C)[C@H]3C(=O)C[C@]2(C)[C@@]1(O)C(=O)CO` [Meprednisone] came in with a relative cell viability of 1.09.

For the compound `CC(C(=O)O)c1ccc(-c2ccccc2)c(F)c1` (stereo not given) [Flurbiprofen], the relative cell viability is 1.04. The value for `CC(C)NCC(O)COc1ccc(CCOCC2CC2)cc1` (stereo not given) [Betaxolol HCl] was 1.1. Under `Cc1ccc(NC(=O)c2ccc(CN3CCN(C)CC3)cc2)cc1Nc1nccc(-c2cccnc2)n1` [Imatinib (STI571)] stands 1.12; under `Cc1ccc(C)c(OCCCC(C)(C)C(=O)O)c1` [Gemfibrozil], 1.02; under `CC(C)(C)c1cc(NC(=O)Nc2ccc(-c3cn4c(n3)sc3cc(OCCN5CCOCC5)ccc34)cc2)no1` [Quizartinib (AC220)], 0.955.

In the case of `CC1COc2c(N3CCN(C)CC3)c(F)cc3c(=O)c(C(=O)O)cn1c23` (stereo not given) [Ofloxacin], the relative cell viability stood at 1. In turn, `CO[C@H]1C[C@@H]2CC[C@@H](C)[C@@](O)(O2)C(=O)C(=O)N2CCCC[C@H]2C(=O)O[C@H]([C@H](C)C[C@@H]2CC[C@@H](O)[C@H](OC)C2)CC(=O)[C@H](C)/C=C(\C)[C@@H](O)[C@@H](OC)C(=O)[C@H](C)C[C@H](C)/C=C/C=C/C=C/1C` [Rapamycin (Sirolimus)] showed a relative cell viability of 0.735.

Take `CCOc1cc(CC(=O)N[C@@H](CC(C)C)c2ccccc2N2CCCCC2)ccc1C(=O)O` [Repaglinide]: the relative cell viability is 0.978.

In turn, `CCN(CC)CC#CCOC(=O)C(O)(c1ccccc1)C1CCCCC1` (stereo not given) [Oxybutynin] came in with a relative cell viability of 0.938. Under `O=C(N[C@H](CO)[C@H](O)c1ccc([N+](=O)[O-])cc1)C(Cl)Cl` [Chloramphenicol] stands 0.706; under `CCCc1nn(C)c2c(=O)[nH]c(-c3cc(S(=O)(=O)N4CCN(C)CC4)ccc3OCC)nc12` [Sildenafil Citrate], 0.891; under `CC1(C)O[C@@H]2C[C@H]3[C@@H]4CCC5=CC(=O)C=C[C@]5(C)[C@@]4(F)[C@@H](O)C[C@]3(C)[C@]2(C(=O)CO)O1` [Triamcinolone Acetonide], 1.02.

In turn, `N#C[C@@H]1C[C@@H]2C[C@@H]2N1C(=O)[C@@H](N)C12CC3CC(CC(O)(C3)C1)C2` [Saxagliptin] had a relative cell viability of 0.999. With `Nc1nc2c(ncn2COC(CO)CO)c(=O)[nH]1` [Ganciclovir], the relative cell viability came out at 0.995. Under `Nc1ccn([C@@H]2O[C@H](CO)[C@@H](O)C2(F)F)c(=O)n1` [Gemcitabine] stands 0.11. The value for `CO[C@H]1C[C@@H]2CC[C@@H](C)[C@@](O)(O2)C(=O)C(=O)N2CCCC[C@H]2C(=O)O[C@H]([C@H](C)C[C@@H]2CC[C@@H](OC(=O)C(C)(CO)CO)[C@H](OC)C2)CC(=O)[C@H](C)/C=C(\C)[C@@H](O)[C@@H](OC)C(=O)[C@H](C)C[C@H](C)/C=C/C=C/C=C/1C` was 0.603; that for `Cc1ccc(NC(=O)C2(c3ccc4c(c3)OC(F)(F)O4)CC2)nc1-c1cccc(C(=O)O)c1` [VX-809 (Lumacaftor)] was 0.838. Under `COc1cc2c(Oc3ccc4[nH]c(C)cc4c3F)ncnc2cc1OCCCN1CCCC1` [Cediranib (AZD2171)] stands 0.269. In turn, `COC(=O)N[C@H](C(=O)N1CCC[C@H]1c1ncc(-c2ccc(-c3ccc(-c4cnc([C@@H]5CCCN5C(=O)[C@@H](NC(=O)OC)C(C)C)[nH]4)cc3)cc2)[nH]1)C(C)C` registered a relative cell viability of 0.545. Under `NS(=O)(=O)c1cc2c(cc1Cl)NC(C(Cl)Cl)NS2(=O)=O` (stereo not given) [Trichlormethiazide] stands 0.981; under `N=C(N)NC(=O)c1nc(Cl)c(N)nc1N` [Amiloride HCl], 0.768. The value for `NC(=O)NO` [Hydroxyurea] was 0.967; that for `CCCCC(=O)O[C@]1(C(=O)CO)[C@@H](C)C[C@H]2[C@@H]3CCC4=CC(=O)C=C[C@]4(C)[C@@]3(F)[C@@H](O)C[C@@]21C` [Betamethasone Valerate] was 1.15; that for `Nc1ccccc1NC(=O)c1ccc(CNC(=O)OCc2cccnc2)cc1` [Entinostat (MS-275)] was 0.536. Under `Cn1c(=O)c2c(ncn2CC(O)CO)n(C)c1=O` (stereo not given) [Dyphylline] stands 0.335; under `O=C1CCC(N2C(=O)c3ccccc3C2=O)C(=O)N1` (stereo not given) [Thalidomide], 0.296; under `CCC[C@H](NC(=O)[C@@H]1[C@H]2CCC[C@H]2CN1C(=O)[C@@H](NC(=O)[C@@H](NC(=O)c1cnccn1)C1CCCCC1)C(C)(C)C)C(=O)C(=O)NC1CC1` [Telaprevir (VX-950)], 0.411. The compound `COc1ccc([C@@H]2Sc3ccccc3N(CCN(C)C)C(=O)[C@@H]2OC(C)=O)cc1` [Diltiazem HCl] registered a relative cell viability of 1.09. Under `COc1cc2/c(=N/c3ccc(Br)cc3F)nc[nH]c2cc1OCC1CCN(C)CC1` [Vandetanib (ZD6474)] stands 0.464.

`COc1cc2nccc(Oc3ccc(NC(=O)C4(C(=O)Nc5ccc(F)cc5)CC4)cc3)c2cc1OC` had a relative cell viability of 0.453. The value for `CCOc1ccc(Cc2cc([C@@H]3O[C@H](CO)[C@@H](O)[C@H](O)[C@H]3O)ccc2Cl)cc1` [Dapagliflozin] was 1.2; that for `COc1ccc(C2CNC(=O)C2)cc1OC1CCCC1` (stereo not given) [Rolipram] was 1.07; that for `C[C@@H](O[C@H]1OCCN(Cc2n[nH]c(=O)[nH]2)[C@H]1c1ccc(F)cc1)c1cc(C(F)(F)F)cc(C(F)(F)F)c1` [Aprepitant] was 1.08.

Turning to `NC(=O)N1c2ccccc2C=Cc2ccccc21` [Carbamazepine], the relative cell viability turned out to be 0.859. `Cc1ccc(C(=O)Nc2ccc(CN3CCN(C)CC3)c(C(F)(F)F)c2)cc1C#Cc1cnc2cccnn12`: the relative cell viability amounted to 0.964. Under `COc1ccccc1OCCNCC(O)COc1cccc2[nH]c3ccccc3c12` (stereo not given) [Carvedilol] stands 1.14.

Compound `CC(C)NCC(O)COc1ccc(COCCOC(C)C)cc1` (stereo not given) [Bisoprolol fumarate] came in with a relative cell viability of 0.929.

`O=C(Nc1cccc2c(=O)cc(-c3nnn[nH]3)oc12)c1ccc(OCCCCc2ccccc2)cc1` [Pranlukast]: the relative cell viability amounted to 1.01. Under `CN(C)CC/C=C1/c2ccccc2Sc2ccc(Cl)cc21` [Chlorprothixene] stands 1.1.
